Assay outcomes deposited in PubChem by National Center for Advancing Translational Sciences (NCATS).
Sampled rows, rich in hits. Any-hit rate of the full collection: about 8.5%.
KDM4E inh = inhibitors of human JMJD2E histone demethylase; B2RXH2; JMJD2E catalytic domain, FDH-coupled NADH fluorescence (FDH is formaldehyde dehydrogenase); Potency, µM (doses to about 57.1 µM), for inactives: at the highest dose activity change, negative = inhibition, usual class: inhibitors; 230,000 tested, 1.6% active; active = well fitted inhibition curve with a large enough effect, not every such curve was filed as active; inconclusive = small, poorly fitted or top-dose-only effect, or another doubt; inactive = no such curve, though single readings can be large or run the other way;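 also: potency is read from the fitted curve at half-maximal effect; 0% = wells with enzyme and -100% = buffer wells without enzyme; nearly all actives have a fitted effect of over 50% in size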
Target sequence (B2RXH2 1-337 limits assumed): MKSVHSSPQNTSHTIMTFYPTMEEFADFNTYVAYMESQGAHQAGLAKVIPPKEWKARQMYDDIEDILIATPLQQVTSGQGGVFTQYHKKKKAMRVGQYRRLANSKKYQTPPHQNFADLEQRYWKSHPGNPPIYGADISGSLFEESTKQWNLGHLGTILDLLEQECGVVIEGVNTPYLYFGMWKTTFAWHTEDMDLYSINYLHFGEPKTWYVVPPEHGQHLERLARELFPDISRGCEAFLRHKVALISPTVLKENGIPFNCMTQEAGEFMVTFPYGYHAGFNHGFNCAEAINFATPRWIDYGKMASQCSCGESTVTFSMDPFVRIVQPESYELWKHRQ
ALDH1A1 inh = blocks purified human ALDH1A1 activity; P00352; Purified ALDH1A1, NADH fluorescence, propionaldehyde substrate; Potency, µM (doses to about 75.3 µM), for the others: top-dose activity, negative = inhibition, actives largely listed as inhibitors; 220,000 tested, 7.3% active; AID 1030; active = well fitted inhibition curve with a large enough effect, not every such curve was filed as active; inconclusive = small, poorly fitted or top-dose-only effect, or another doubt; inactive = no such curve, though single readings can be large or run the other way;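 also: potency is read from the fitted curve at half-maximal effect; plate controls were no enzyme wells and a reference inhibitor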
Sfp PPTase inh = inhibitors of Bacillus subtilis Sfp phosphopantetheinyl transferase; AID 1490; 310,000 tested, 3.5% active; Q9F4F7; Biochemical Sfp PPTase activity, qHTS; Potency, µM, for the others: largest response in the series, negative = inhibition, usual class: inhibitors;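 also: the enzyme is Sfp with the accession as filed and its product quenches rhodamine fluorescence; potency is read from the fitted curve at half-maximal effect; 0% = enzyme reaction without inhibitor and -100% = no enzyme wells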
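Step 1, compound plus 15 nM Sfp-PPTase, 15 min, room temperature. Step 2, add rhodamine-CoA (5 uM) and BHQ-2-YbbR (12.5 uM). Step 3, read 525/598 nm fluorescence at 0 and 30 min.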
RGS12 GoLoco inh = inhibitors of human Gai1-RGS12 GoLoco interaction (red fluorophore). Gai1:RGS12 GoLoco peptide FP, rhodamine, 10 min. Potency, µM (series often up to 61.6 µM), without a hit: top-dose activity, negative = inhibition, hits mostly inhibitors. 230,000 tested, 0.44% active; active = well fitted inhibition curve with a large enough effect, not every such curve was filed as active; inactive = no such curve, though single readings can be large or run the other way; also: potency is read from the fitted curve at half-maximal effect; nearly all actives have a fitted effect of over 30% in size
NPSR antagonist = neuropeptide S receptor (human) antagonism, cAMP | AID 1461 | Q6W5P4 | Potency, µM (top dose mostly 38.3 µM), without a hit: top-dose activity change, negative = inhibition, hits mostly inhibitors | CHO-NPSR cells, cAMP TR-FRET, antagonist mode | 220,000 tested, 1% active; also: potency is read from the fitted curve at half-maximal effect; nearly all actives have a fitted effect of over 50% in size
Target sequence (Q6W5P4 whole entry, looked up): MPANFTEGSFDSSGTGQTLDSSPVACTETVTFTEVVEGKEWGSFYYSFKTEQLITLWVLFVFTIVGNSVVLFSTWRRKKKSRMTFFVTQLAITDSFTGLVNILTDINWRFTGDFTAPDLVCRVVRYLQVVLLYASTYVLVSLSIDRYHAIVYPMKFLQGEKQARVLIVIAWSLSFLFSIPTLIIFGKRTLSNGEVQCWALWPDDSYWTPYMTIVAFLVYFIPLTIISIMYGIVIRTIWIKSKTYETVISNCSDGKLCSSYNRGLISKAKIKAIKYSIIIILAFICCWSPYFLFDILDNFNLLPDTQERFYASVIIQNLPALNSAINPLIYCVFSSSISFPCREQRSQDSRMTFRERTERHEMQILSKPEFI
FBPA coupling cs = inhibits coupling enzyme system, counter-screen for aldolase hits | coupling enzyme system counterscreen, AmpLite Red fluorescence | 290,000 tested, 0.67% active | activity change, negative = inhibition, % at 58.2 µM, hits read low | AID 2472; in the data active = activity change below about -30%
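Counterscreen of the coupled detection system alone, without aldolase: glyceraldehyde-3-phosphate coupling enzymes plus AmpLite Red readout. Compounds at 57.5 uM final, 10 min RT preincubation, 20 min RT reaction, fluorescence 525/598 nm.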
Starred values were filed as active, the others as inactive; [ ] = another dose, or the depositor's remark. Unless noted, calls follow the shape of the dose curve; as a rule, active = well fitted curve in the direction sought with a large enough effect; inconclusive = small, poorly fitted or top-dose-only effect, or another doubt; inactive = no such curve, though single readings can be large; an effect the other way counts as inactive or inconclusive. Unless noted, % is scaled to controls: 0 for no effect and ±100 for the full control effect.

How did O=C(CN1CCN(c2ccccc2)CC1)Nc1ccc2c(c1)OCCO2 do in these assays?
KDM4E inh: 3.2%; ALDH1A1 inh: 8.7%; Sfp PPTase inh: 16.0%; RGS12 GoLoco inh: 1.4%; NPSR antagonist: 2.5%; FBPA coupling cs: -0.9

Results for O=C(c1ccc(F)cc1)N1CCN(c2ccc([N+](=O)[O-])cc2-n2cccc2)CC1 ?
KDM4E inh: -0.8%; Sfp PPTase inh: 8.4%; RGS12 GoLoco inh: 3.5%; NPSR antagonist: 10µM*; FBPA coupling cs: 4.9

Results for O=c1c2ccccc2sn1-c1ccccc1 ?
KDM4E inh: 25.1µM*; ALDH1A1 inh: 4.47µM*; Sfp PPTase inh: 0.501µM*; RGS12 GoLoco inh: 17.8µM*; NPSR antagonist: inconclusive; FBPA coupling cs: 5.2

Results for CC(C)(C)c1ccc(CNC(=O)C2CCCN2C(=O)Nc2ccccc2)cc1 (stereo unspecified) ?
Sfp PPTase inh: 0.1%; FBPA coupling cs: 2.0

Results for CCC1CN(C(=O)NCc2ccccc2)c2ccccc2O1 (stereo unspecified) ?
Sfp PPTase inh: 13.4%; FBPA coupling cs: 0.0

How did O=S(=O)(c1cccc(-c2n[nH]c(=S)o2)c1)N1CCOCC1 do in these assays?
KDM4E inh: -4.5%; Sfp PPTase inh: 25.1µM*; RGS12 GoLoco inh: -7.7%; NPSR antagonist: -34.7%; FBPA coupling cs: 5.6

What do the screens show for `O=C(NCCO)C(O)C(O)C(=O)NCCO` (stereo unspecified)?
KDM4E inh: -1.0%; ALDH1A1 inh: 17.8µM*; Sfp PPTase inh: 11.2%; RGS12 GoLoco inh: 8.6%; NPSR antagonist: 23.1%; FBPA coupling cs: -1.0

What do the screens show for `N#Cc1ccccc1OCC(O)CNCCNC(=O)Nc1ccccc1` (stereo unspecified)?
ALDH1A1 inh: 12.9%; Sfp PPTase inh: 4.1%; RGS12 GoLoco inh: 17.5%

How did O=C(NCc1ccccn1)c1ccc(=O)oc1 do in these assays?
KDM4E inh: inconclusive; ALDH1A1 inh: inconclusive; Sfp PPTase inh: 89.1µM*; RGS12 GoLoco inh: 7.1%; NPSR antagonist: -18.6%[46.1 µM]; FBPA coupling cs: 1.0

What do the screens show for `CCS(=O)(=O)N1CCC(NC(=O)C(Cc2ccc(OC)c(OC)c2)NC(C)=O)CC1` (stereo unspecified)?
Sfp PPTase inh: -2.0%; FBPA coupling cs: 3.4

Results for O=C1c2ccccc2N2C(=O)c3ccccc3C2N1Cc1ccco1 (stereo unspecified) ?
KDM4E inh: -23.9%; ALDH1A1 inh: inconclusive; Sfp PPTase inh: 50.1µM*; RGS12 GoLoco inh: -5.4%; NPSR antagonist: -4.7%[46.1 µM]; FBPA coupling cs: 12.8

How did O=Cc1ccc2cccnc2n1 do in these assays?
KDM4E inh: 1.2%; ALDH1A1 inh: inconclusive; Sfp PPTase inh: 15.8µM*; RGS12 GoLoco inh: 5.7%; NPSR antagonist: 11.8%; FBPA coupling cs: 1.1

What do the screens show for `CCOc1cc(/C=C2/N=C(C)C(C(=O)OC)=C2O)ccc1O`?
KDM4E inh: -8.0%; ALDH1A1 inh: inconclusive; Sfp PPTase inh: -4.0%; RGS12 GoLoco inh: 33.8%; NPSR antagonist: 51.7%; FBPA coupling cs: 0.3

How did Cc1[nH]c2ccccc2c1CCCO do in these assays?
KDM4E inh: inconclusive; ALDH1A1 inh: -3.9%; Sfp PPTase inh: 18.4%; RGS12 GoLoco inh: 3.2%; NPSR antagonist: -12.0%; FBPA coupling cs: -1.4

Results for C=CCOC(=O)C1=C[C@@H](c2csc3ccccc23)C[C@@H](OCc2ccc(CO)cc2)O1 ?
KDM4E inh: -27.6%; ALDH1A1 inh: 25.1µM*; Sfp PPTase inh: -14.2%; RGS12 GoLoco inh: -1.7%; NPSR antagonist: inconclusive; FBPA coupling cs: -5.7

How did O=C(NC(=S)NNC(=O)[C@H]1C[C@@H]1c1ccccc1)c1cccc(F)c1 do in these assays?
KDM4E inh: -8.7%; ALDH1A1 inh: 22.4µM*; Sfp PPTase inh: 31.6µM*; RGS12 GoLoco inh: 6.1%; NPSR antagonist: 5.6%; FBPA coupling cs: 0.5

How did COc1cc(C(=O)O)ccc1O do in these assays?
KDM4E inh: -8.4%; ALDH1A1 inh: 5.2%; Sfp PPTase inh: 5.4%; RGS12 GoLoco inh: 4.5%; NPSR antagonist: 12.5%; FBPA coupling cs: 3.6

Results for CN(c1ccccc1C(=O)Nc1ccccc1-c1ccccc1)S(C)(=O)=O ?
Sfp PPTase inh: 7.3%; FBPA coupling cs: 1.7

Results for Oc1c(/C=N/Nc2cccc3cccnc23)ccc2ccccc12 ?
KDM4E inh: inconclusive; ALDH1A1 inh: 13.2%; Sfp PPTase inh: -7.3%; RGS12 GoLoco inh: 4.7%; NPSR antagonist: -4.6%; FBPA coupling cs: -6.3

Results for CC(=O)c1cc2c(O)c(O)ccc2o1 ?
KDM4E inh: inconclusive; ALDH1A1 inh: inconclusive; Sfp PPTase inh: 56.2µM*; NPSR antagonist: -21.5%[46.1 µM]; FBPA coupling cs: -10.9

What do the screens show for `O=C(Cc1cccs1)N/N=C/C=C/c1ccco1`?
KDM4E inh: 6.4%; ALDH1A1 inh: 3.98µM*; Sfp PPTase inh: inconclusive; RGS12 GoLoco inh: 80.3%; NPSR antagonist: -32.6%; FBPA coupling cs: -9.4

How did COc1cccc(-c2noc(C3CCCN(C(=O)Cc4ccccc4)C3)n2)c1 (stereo unspecified) do in these assays?
KDM4E inh: 0.7%; ALDH1A1 inh: 12.6µM*; Sfp PPTase inh: 2.2%; RGS12 GoLoco inh: -10.5%; NPSR antagonist: -22.5%[46.1 µM]; FBPA coupling cs: -0.7

Results for Cc1cc(=O)[nH]c(SCC(=O)OCc2ccccc2)c1C#N ?
KDM4E inh: -7.2%; ALDH1A1 inh: -5.6%; Sfp PPTase inh: 10.0%; RGS12 GoLoco inh: 3.9%; NPSR antagonist: -0.9%; FBPA coupling cs: 11.4

Results for COC(=O)C1=C(C(=O)OC)[C@@H]2N(Cc3ccccc3)c3ccccc3[C@@]23C[C@@H](C(=O)OC)N(C(=O)c2ccco2)C3=N1 ?
KDM4E inh: 6.5%[11.4 µM]; ALDH1A1 inh: -0.5%[13.5 µM]; Sfp PPTase inh: 9.0%; RGS12 GoLoco inh: 0.9%[14.2 µM]; FBPA coupling cs: 2.1

What do the screens show for `CC(=O)c1cccc(NC(=O)CCc2nnc3ccc(N4CCOCC4)nn23)c1`?
Sfp PPTase inh: 11.5%; FBPA coupling cs: 0.3

What do the screens show for `O=C(c1cccc(F)c1)N1CCN(c2ccc([N+](=O)[O-])c(N3CCOCC3)c2)CC1`?
KDM4E inh: -0.3%; ALDH1A1 inh: 7.94µM*; Sfp PPTase inh: 11.9%; RGS12 GoLoco inh: 7.9%; NPSR antagonist: -0.9%; FBPA coupling cs: -0.5

How did Cc1ccc(NC(=S)N2CCN(S(=O)(=O)c3ccccc3)CC2)cc1C do in these assays?
Sfp PPTase inh: 11.9%
